Source: PubChem BioAssay (EPA / NIEHS)
The source made the active and inactive calls. How the source made its calls: active means hit-call score of the fitted dose curve at least 0.9, where 1 is the maximum; inactive means score below 0.9.

Biological target: Aryl hydrocarbon receptor (Homo sapiens) (UniProt P35869)
Experiment: ATG_Ahr_CIS: Attagene CIS-FACTORIAL HepG2 Assay for human Aryl Hydrocarbon Receptor (Ahr) (AID 2282930)
Conditions: HepG2 AhR cis-factorial reporter transcription; actives raise or lower the signal
Procedure: ATG_CIS is a cell-based, multiplexed-readout assay that uses HepG2, a human liver cell line, with measurements taken at 24 hours after chemical dosing in a 24-well plate.ATG_Ahr_CIS is one of 52 assay component(s) measured or calculated from the ATG_CIS assay. It is designed to make measurements of mRNA induction, a form of inducible reporter, as detected with fluorescence intensity signals by Reverse transcription polymerase chain reaction (RT-PCR) and Capillary electrophoresis technology.Data from the assay component ATG_Ahr_CIS was analyzed into 1 assay endpoint. This assay endpoint, ATG_Ahr_CIS, was analyzed with bidirectional fitting relative to DMSO as the negative control and baseline of activity. Using a type of inducible reporter, measures of mRNA for gain or loss-of-signal activity can be used to understand the reporter gene at the transcription factor-level as they relate to the gene AHR. Furthermore, this assay endpoint can be referred to as a primary readout, because this assay has produced multiple assay endpoints where this one serves a reporter gene function. To generalize the intended target to other relatable targets, this assay endpoint is annotated to the dna binding intended target family, where the subfamily is basic helix-loop-helix protein.
Human liver HepG2 cells are transiently transfected with multiple reporter transcription units (MRTUs) in 6-well plates using FuGene 6 reagent (Roche; 3 ml FuGene/1 mg DNA). The MRTU constructs are regulated by a cis-regulating element (promoter). […] A major difference between the CIS and TRANS system is that in CIS activities of endogenous TFs are measured, whereas the TRANS assay evaluates changes in activities of exogenous, chimeric NR-Gal4 proteins. […] At the end of 24 hour incubation, total RNA was isolated using TriZol reagent (Invitrogen). The isolated RNA is then reverse-transcribed using oligo(dT) primer and Mo-MLV reverse transcriptase (Invitrogen) with DNAse I (Ambion) treatment for 30 min. The one-tenth of the produced cDNA was amplified by PCR using Taq DNA polymerase (Invitrogen) and two reporter sequence-specific primers. The PCR products were fluorescently labeled by primer extension with 6-arboxyfluorescein (6-FAM) 5'-labeled reporter sequence-specific primer (2 min at 95 C, 20 s at 68 C and 10 min at 72 C) and these products were digested with 5U of HpaI (New England Biolabs) for 2h at 37 C. […] The raw capillary electrophoresis data was processed using Attagraph software (Attagene).

Sequence of Aryl hydrocarbon receptor (Homo sapiens) (P35869 whole entry, looked up): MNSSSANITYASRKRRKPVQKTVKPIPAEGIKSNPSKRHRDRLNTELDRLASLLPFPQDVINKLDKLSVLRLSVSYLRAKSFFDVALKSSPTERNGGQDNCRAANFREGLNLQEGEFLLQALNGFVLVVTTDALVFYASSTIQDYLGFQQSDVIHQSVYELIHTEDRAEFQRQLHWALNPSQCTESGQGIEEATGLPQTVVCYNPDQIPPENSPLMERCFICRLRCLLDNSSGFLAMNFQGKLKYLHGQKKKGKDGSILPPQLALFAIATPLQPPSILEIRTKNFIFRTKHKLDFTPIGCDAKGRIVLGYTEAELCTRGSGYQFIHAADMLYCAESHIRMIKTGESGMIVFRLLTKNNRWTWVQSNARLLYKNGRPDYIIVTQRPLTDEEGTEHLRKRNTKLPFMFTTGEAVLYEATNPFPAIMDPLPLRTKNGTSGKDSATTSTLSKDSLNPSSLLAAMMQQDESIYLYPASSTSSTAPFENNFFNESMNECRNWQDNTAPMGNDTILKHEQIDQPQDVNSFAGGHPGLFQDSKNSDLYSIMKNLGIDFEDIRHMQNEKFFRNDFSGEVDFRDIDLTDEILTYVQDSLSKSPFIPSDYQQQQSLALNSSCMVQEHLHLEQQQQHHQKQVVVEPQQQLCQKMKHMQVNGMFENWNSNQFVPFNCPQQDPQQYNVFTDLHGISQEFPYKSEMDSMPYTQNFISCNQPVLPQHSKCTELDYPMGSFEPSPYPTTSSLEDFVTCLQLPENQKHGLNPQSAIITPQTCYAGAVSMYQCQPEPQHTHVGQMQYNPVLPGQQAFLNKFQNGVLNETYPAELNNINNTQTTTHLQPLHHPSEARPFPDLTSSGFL

| SMILES | outcome | AC50 |
| --- | --- | --- |
| CN(C)Cc1cc(CN(C)C)c(O)c(CN(C)C)c1 | inactive |  |
| CO[Si](C)(C)OC |  | 0.376 µM (active) |
| C=Cc1ccc(OC(C)=O)cc1 | inactive |  |
| O=C(O[C@@H]1Cc2c(O)cc(O)cc2O[C@@H]1c1cc(O)c(O)c(O)c1)c1cc(O)c(O)c(O)c1 | inactive |  |
| CN1CCN(C)CC1 | inactive |  |
| Oc1c(Cl)cc(Cl)c(Cl)c1Cl | inactive |  |
| CCCCCCCCCCCCC | inactive |  |
| CCC(C)C(=O)OCCc1ccccc1 (stereo not given) | inactive |  |
| C=C(C)C(=O)OCC(O)COc1ccc(C(C)(C)c2ccc(OCC(O)COC(=O)C(=C)C)cc2)cc1 (stereo not given) | inactive |  |
| C=C(C)C(=O)OCCOC(=O)C(=C)C | inactive |  |
| Cn1ccnc1 | inactive |  |
| Cc1ccc2c(c1)CCCN2 |  | 20.2 µM (active) |
| COC(OC)(C(=O)c1ccccc1)c1ccccc1 | inactive |  |
| CC(CC(C)C)=NO | inactive |  |
| O=C(O)CCC(=O)O | inactive |  |
| CC(=O)CCC1=C(C)CCCC1(C)C | inactive |  |
| CCCCCC[C@@H](O)C/C=C\CCCCCCCC(=O)OCC(O)CO (stereo not given in full) | inactive |  |
| CC1=CCC(C(C)C)C=C1 (stereo not given) | inactive |  |
| CC(C)(C)NC(=O)[C@H]1CC[C@H]2[C@@H]3CC[C@H]4NC(=O)C=C[C@]4(C)[C@H]3CC[C@]12C | inactive |  |
| CC(c1cc(C(C)(C)C)cc(C(C)(C)C)c1O)c1cc(C(C)(C)C)cc(C(C)(C)C)c1O | inactive |  |

| SMILES | outcome | AC50 |
| --- | --- | --- |
| Cc1cc(C)n(CO)n1 | inactive |  |
| CCCCOC(=O)CCC(C)=O | inactive |  |
| CCCCC1C(=O)N(c2ccccc2)N(c2ccccc2)C1=O | inactive |  |
| O=C1CCCCCCCCCCCN1 | inactive |  |
| CC1=NN(c2ccc(S(=O)(=O)O)cc2)C(=O)C1N=Nc1ccccc1 (stereo not given) |  | 10.7 µM (active) |
| O=C(O)CC(C(=O)O)S(=O)(=O)O (stereo not given) | inactive |  |
| CC=CC(=O)OCC(C)C | inactive |  |
| CC(=O)OC/C=C(/C)CCC=C(C)C | inactive |  |
| Oc1ccccc1Cc1ccccc1O | inactive |  |
| CCCCCCCCCCCCCCCCCCOS(=O)(=O)O | inactive |  |
| CCCCCCCCCC[N+](C)(CCCCCCCCCC)CCC[Si](OC)(OC)OC | inactive |  |
| O=C(O)CCCC(=O)O | inactive |  |
| COC(=O)c1ccc(C(=O)OC)c(C(=O)OC)c1 | inactive |  |
| CC(C=O)c1ccccc1 (stereo not given) | inactive |  |
| C=CC(=O)NCOCCCC | inactive |  |
| C=C(C)C1CC=C(C)CC1 (stereo not given) | inactive |  |
| CCC(=O)C1CC(C(C)C)CC=C1C (stereo not given) | inactive |  |
| CC(C)=NNC(N)=S | inactive |  |
| O=C(Nc1ccccc1)c1cc(Cl)ccc1O |  | 3.62 µM (active) |
| CCCC1CCCC(=O)O1 (stereo not given) | inactive |  |
